# ELG1 DNA repair = ELG1-dependent DNA repair inhibition. 2.3% of 330,000 active. HEK293T ELG1-luciferase reporter, luminescence, 16 h; DNA damage induced by 5-fluorouridine. Potency, µM (highest dose often 46.1 µM), for the others: top-dose activity change, negative = inhibition, usual class: inhibitors; also: % is scaled to controls: 0 for no effect and ±100 for the full control effect; nearly all actives have a fitted effect of over 55% in size
#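 DMSO vehicle served as the neutral condition. Each well held 2,000 cells given 5-fluorouridine plus compound; after 16 hr at 37 °C/5% CO2, ONE-Glo was added and luciferase measured 30 min later.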
# FLuc counter = inhibits or activates purified firefly luciferase, miR-21 counter-screen | AID 588342 | P08659 | purified FLuc, Km substrates, luminescence inhibition | Potency, µM (titrated, usually from 57.5 µM), inactives show at the highest dose activity change, negative = inhibition, usual class: inhibitors | 6.9% of 360,000 active;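 also: plate controls were vehicle for no effect and reference inhibitor for full effect; nearly all actives have a fitted effect of over 55% in size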
# Target sequence (P08659 whole entry, looked up): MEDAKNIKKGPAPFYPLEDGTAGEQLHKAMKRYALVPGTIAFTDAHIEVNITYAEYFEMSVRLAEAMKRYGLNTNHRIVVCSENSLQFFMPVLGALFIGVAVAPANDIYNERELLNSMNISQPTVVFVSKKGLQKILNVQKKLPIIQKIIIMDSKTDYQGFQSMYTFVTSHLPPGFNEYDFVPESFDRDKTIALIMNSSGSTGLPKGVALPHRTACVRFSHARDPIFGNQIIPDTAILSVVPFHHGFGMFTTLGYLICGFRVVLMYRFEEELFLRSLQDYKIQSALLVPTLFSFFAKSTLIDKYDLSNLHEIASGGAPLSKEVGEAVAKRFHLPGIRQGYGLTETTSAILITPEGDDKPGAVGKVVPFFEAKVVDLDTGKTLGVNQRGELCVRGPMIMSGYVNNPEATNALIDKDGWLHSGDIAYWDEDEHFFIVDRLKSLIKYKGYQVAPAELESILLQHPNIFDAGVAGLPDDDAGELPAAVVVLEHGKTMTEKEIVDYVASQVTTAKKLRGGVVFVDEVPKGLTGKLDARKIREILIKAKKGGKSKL
#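 Purified P. pyralis luciferase (10nM final) with 10uM D-luciferin and 10uM ATP (Km levels) in 50mM Tris acetate pH 7.5, 10mM Mg acetate, 0.01% Tween-20, 0.05% BSA; qHTS 6-point titration, ~60 µM downward; luminescence read.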
# Rab9 promoter act = activates the Rab9 promoter | Huh7 Rab9 promoter-luciferase reporter, luminescence, 24 h | Potency, µM (doses to about 9.22 µM), without a hit: at the highest dose activation, negative = inhibition, actives largely listed as activators | 2.8% of 320,000 active; also: % of control where 0% means no effect; nearly all actives have a fitted effect of over 60% in size
#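 Steps: seed 1500 Huh7 Rab9-luc cells per well, rest 2 h at 37 °C; add compound in DMSO; incubate 24 h; add luciferase reagent, 10 min ambient; read luminescence.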
# NPC1 promoter act = activates the NPC1 promoter | Huh7 NPC1 promoter luciferase reporter, 24 h | Potency, µM (doses to about 9.22 µM), without a hit: at the top dose activation, hits mostly activators | 2.4% of 320,000 active; also: % of control where 0% means no effect; nearly all actives have a fitted effect of over 60% in size
#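 Cells: Huh7 expressing luciferase under the NPC1 promoter, 1500/well. Seeded 2 h, compound added, incubated 24 h at 37 °C. Luciferase reagent, 10 min ambient, then luminescence.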
# ELG1 genotoxic = genotoxicity induction in ELG1-luciferase HEK293T cells | AID 504466 | 1.3% of 330,000 active | HEK293T ELG1-luciferase reporter, luminescence, 16 h | Potency, µM (series often up to 46 µM), for inactives: at the top dose activity change, positive = activation, usual class: activators; also: % of control where 0% means no effect; nearly all actives have a fitted effect of over 60% in size
#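 Quantitative HTS format in 1536-well plates. HEK293T ELG1-luciferase reporter cells receive test compound and are incubated 16 hr at 37 °C, 5% CO2; ONE-Glo added, 30 min room temperature, then luminescence read.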
# SMN2 splice up = enhancers of SMN2 splice variant expression | HEK293 SMN2-luciferase splicing reporter, luminescence, 30-36 h | Potency, µM (top dose mostly 46.1 µM), for the others: at the top dose activity change, positive = activation, actives largely listed as activators | 2.8% of 210,000 active | AID 1458; also: % of control where 0% means no effect; nearly all actives have a fitted effect of over 55% in size
#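 HEK293 cells carry an SMN2 minigene-luciferase reporter in which exon 7 inclusion puts luciferase in frame. Cells were seeded at 2000 cells/well, attached for 10-12 hours, then exposed to compounds for 30-36 hours at 37C before ONE-Glo luminescence.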
# * = called active by the depositor; ? = inconclusive; / = no result given; [ ] = dose if it differs, or a comment. The list is not random: actives were taken first. Their share in the collection is about 9.3%. Calls follow the shape of the dose curve; as a rule, active = well fitted curve in the direction sought with a large enough effect; inconclusive = small, poorly fitted or top-dose-only effect, or another doubt; inactive = no such curve, though single readings can be large; an effect the other way counts as inactive or inconclusive. Potency is read from the fitted curve at half-maximal effect.
SMILES,ELG1 DNA repair,FLuc counter,Rab9 promoter act,NPC1 promoter act,ELG1 genotoxic,SMN2 splice up
COc1cc(C(=O)Oc2ccc3ccc(O)cc3c2)cc(OC)c1OC,?,-12.5%,4.3%,-0.3%,?,/
CC1CCN(c2ncnc3c2cnn3-c2ccc(F)cc2)CC1,/,3.01µM*,/,/,/,/
Cc1ccccc1N1CCN(C2=NC(=O)/C(=C\c3cccs3)S2)CC1,?,9.53µM*,11.0%,-0.6%,1.0%,?
Cc1c(CC(=O)O)c(=O)oc2cc(OCc3ccc(Cl)cc3)ccc12,?,8.49µM*,14.6%,12.0%,6.3%,/
Cc1cccc(CCN2C(N(C)C)=NC[C@@H]2C)c1,3.0%,-0.1%,-1.2%,0.2%,1.7%,/
Cc1ccc(C2=NNC(C(O)C(O)C(O)C(C)O)S2)cc1 (stereo unspecified),?,23.9µM*,17.2%,27.3%,?,-2.9%
CCOC(=O)C1CCN(C(c2cccnc2)c2c(NC(=O)c3ccco3)sc(C)c2C)CC1 (stereo unspecified),14.6µM*,-10.3%,-14.6%,-15.1%,0.5%,-34.6%
C=CCN1C(=O)c2ccc(C(=O)NCCOc3ccccc3F)cc2C1=O,?,?,15.8%,12.3%,5.2%,/
Cc1nc2c(c(SCC(=O)Nc3ccccc3C(F)(F)F)n1)CCC2,/,-1.6%,/,/,/,/
CC(=O)c1cccc(NC(=O)c2cc(-c3cccs3)on2)c1,?,0.849µM*,0.7%,-1.5%,?,/
Cc1nc2ccccc2n1CC(=O)NC1CCCC1,-28.8%,1.5%,1.3%,-7.0%,-10.2%,-16.1%
COC(=O)c1cc(S(=O)(=O)N(C)Cc2ccco2)c[nH]1,1.7%,-0.6%,0.0%,-3.8%,-1.0%[9.26 µM],/
CCOC(=O)C(Cc1c[nH]c2ccccc12)NC(=O)c1ccco1 (stereo unspecified),19.0%,21.3µM*,-9.7%,1.2%,19.8%,-9.2%
Cc1ccnc(NC(=O)Cc2ccc(-c3ccccc3)cc2)c1,?,10.7µM*,-36.8%,-4.4%,2.31µM*,/
COC(=O)[C@H]1C2CC3c4[nH]c5ccccc5c4CCN3CC2CC[C@@H]1O (stereo partly specified),/,/,/,/,/,-0.3%
O=C(N/N=C/c1ccccn1)c1cc(-c2ccc(Cl)cc2)nc2ccccc12,?,6.75µM*,-3.9%,-0.4%,17.3%,-81.2%
COc1ccc(/C=C/C(=O)NC(=S)Nc2ccccn2)cc1,?,?,0.891µM*,1.26µM*,?,/
CCOc1ccc(C(=O)N/N=C/c2ccc(-c3ccc(S(=O)(=O)Nc4ncccn4)cc3)o2)cc1,11.3%,19µM*,-0.7%,7.8%,5.0%,13.2%
CSCc1ccc(C(=O)NCc2ccc(C)cc2)cc1,?,?,-1.8%,-2.4%,0.3%,-18.5%
O=C(NCCc1ccc(F)cc1)c1ccc([N+](=O)[O-])cc1,?,15.1µM*,3.16µM*,2.51µM*,?,11.2µM*
CCCC(=O)N=C1SC2CS(=O)(=O)CC2N1c1ccc(-c2nc3ccc(C)cc3s2)cc1 (stereo unspecified),?,5.36µM*,3.98µM*,3.55µM*,20.6µM*,/
Cc1ccc2[nH]c(=O)c(-c3noc(CC(C)C)n3)cc2c1,-7.8%,-16.7%,-0.3%,1.7%,1.2%,/
Cc1ccc(C(=O)NC2CCN(Cc3ccccc3)CC2)cc1S(=O)(=O)N1CCOCC1,3.8%,-1.7%,-14.2%,-5.0%,18.3µM*,/
Cc1ccc(-c2nnc(COC(=O)c3cccs3)o2)cc1,?,6.75µM*,20.9%,?,?,/
COc1cnc(-c2ccccn2)[nH]c1=O,?,-1.8%,4.3%,-0.1%,5.0%,-74.5%
SMILES,ELG1 DNA repair,FLuc counter,Rab9 promoter act,NPC1 promoter act,ELG1 genotoxic,SMN2 splice up
CCCCC1(C)OC(=O)C(=Cc2ccc(N(CC)CC)cc2)C(=O)O1 (stereo unspecified),11.6%,?,-4.4%,-4.5%,3.9%,4.4%
CC(/C=C1\SC(=O)N(CCCC(=O)O)C1=O)=C\c1ccccc1,?,5.36µM*,-30.5%[0.369 µM],-31.8%,-8.6%,-76.4%
COc1cccc(-c2nc(CS(=O)(=O)c3ccccc3)no2)c1,?,12µM*,3.16µM*,2.82µM*,?,11.2µM*
Cc1ccc(CN2CCC(CNC(=O)Nc3cccc(Cl)c3C)C2)cc1 (stereo unspecified),/,-4.8%,/,/,/,-11.3%
CCOc1ccc(S(=O)(=O)n2c([N+](=O)[O-])cnc2C)c(C)c1C,12.6%,-4.0%,10.9%,5.3%,-1.5%,/
CCCCCc1ccc(-c2ccc(OC)cc2)nc1,-16.7%,?,-8.9%,0.1%,-12.5%,/
O=C(N/N=C/C(Cl)=C/c1ccc([N+](=O)[O-])cc1)C(=O)Nc1cccc(C(=O)O)c1,?,23.9µM*,?,?,?,/
Cc1ccccc1/C=C\c1nc2ccccc2c(=O)[nH]1,?,1.9µM*,0.562µM*,?,18.3µM*,10µM*
Cc1cccc(N=N/C(=C\O)C(=O)c2cccs2)c1,20.6µM*,?,14.8%,10.9%,-2.9%,-42.9%
Cc1ccc(OCCCC(=O)Nc2ccc(Cl)c(S(=O)(=O)N3CCOCC3)c2)cc1,23.1µM*,-5.3%,-17.1%,-13.8%,-7.1%,/
Cc1ccc(OCC(=O)Nc2ccc3nn(-c4ccc(Cl)cc4)nc3c2)cc1,/,1.6%,/,/,/,-16.5%
CCOC(=O)c1ccccc1NC(=O)c1sc2ncn(Cc3cccc(F)c3)c(=O)c2c1C,/,-1.8%,/,/,/,/
Cc1cc(=O)n(C(C)C(=O)N2CCCc3ccccc32)c2c1c(C)nn2-c1ccccc1 (stereo unspecified),/,-5.3%,/,/,/,/
c1ccc(SCc2nc(-c3cccnc3)no2)cc1,?,10.7µM*,1.41µM*,2µM*,3.66µM*,11.2µM*
Cc1ccc2c(c1)COc1c3ccc(C(=O)NC(C)C)cc3nn1-2,?,3.01µM*,?,1.58µM*,?,/
Cc1ccccc1CC(=O)N1CCCC1,-1.4%,3.3%,0.7%,-3.1%,-6.6%,/
O=C(CSc1nc2ccc(Nc3nc(N4CCOCC4)nc(N4CCOCC4)n3)cc2s1)N1CCOCC1,2.59µM*,1.0%,-10.4%,-1.9%,-1.9%,11.9%
COC(=O)c1ccc(Cn2nnc3c(=O)[nH]c(C4CCCN(S(=O)(=O)c5cccc(Cl)c5)C4)nc32)cc1 (stereo unspecified),-2.9%,-4.0%,-0.3%,0.7%,0.5%,0.0%
COCCC1CCCCN1C(=O)c1ccc(OC2CCN(C(C)=O)CC2)c(OC)c1 (stereo unspecified),0.0%,-1.8%,1.8%,-3.7%,2.7%,/
COc1cc(C(=O)Nc2cccc3cccnc23)cc(OC)c1OC,20.6µM*,-9.4%,-6.2%,0.8%,-7.8%,-6.8%

# Assay outcomes deposited in PubChem BioAssay by National Center for Advancing Translational Sciences (NCATS).
